Measurements from PubChem BioAssay.

experiment: compound effects on differentiated 3T3-L1 adipocyte viability – cell-based, 3T3-L1 adipocytes, calcein-AM fluorescence, 48 h, basal, profiling panel (AID 1163); settings: 3T3-L1 adipocytes viability, higher = more signal; note: test concentration not given here

Structure (SMILES) | z-score
CC(CCN1CCCCc2nc(C)c(C)cc21)=NOC[C@@H](C)[C@H](OCc1ccccc1)C(C)C | 0.588
COC(=O)CC=C[C@@H](C)[C@@H](C=NO[C@@H]1O[C@H](COC(C)=O)[C@@H](OC(C)=O)[C@H](OC(C)=O)[C@H]1OC(C)=O)OC | -0.351
CO[C@@H]1COC(=O)[C@H](CCSC)NC(=O)CC=C[C@@H](C)COC(=O)CCC[C@H]1C | -0.304
CCCNC(=O)OC[C@H]1O[C@H](CCON=C(C)CCC(=O)OC[C@H]2O[C@H](c3ccccc3)C=C[C@@H]2Oc2ccc(OC)cc2)C=C[C@@H]1Oc1ccc(OC)cc1 | 0.354
CCN1C(=O)[C@@H]2[C@H]3C(=CC[C@@H]2C1=O)C1(OCCCO1)[C@H]1O[C@H]1[C@H]3O | -1.03
O=C1[C@H]2[C@H]3[C@H](O)[C@H](O)CC(=NOC[C@@H](O)COCc4ccco4)[C@H]3CC[C@H]2C(=O)N1Cc1ccccc1 | 0.194
CO[C@H]1COC(=O)[C@@H](C)COC(=O)[C@H](C)NC(=O)CC=C[C@H]1C | 0.18
C[C@H]1COC(=O)[C@@H]2CCCN2C(=O)[C@@H](C)COC(=O)[C@H](Cc2ccccc2)NC1=O | -0.501
COC(=O)CC=C[C@@H](C)[C@H](OCc1cccc(-c2ccccc2)c1)C1CCCCC1 | -0.328
C=CC[C@@H]1C=C[C@H](ON=C(C)CCC(=O)OC[C@H]2O[C@H](C#Cc3ccccc3)C=C[C@@H]2Oc2ccc(C)cc2)[C@@H](CO)O1 | -0.48
CON=C[C@@H](NS(=O)(=O)c1ccc(C)cc1)[C@H](C)C=CCC(=O)OC | -0.951
